Test results taken from ChEMBL document CHEMBL4888484, “Replenishing the malaria drug discovery pipeline: Screening and hit evaluation of the MMV Hit Generation Library 1 (HGL1) against asexual blood stage Plasmodium falciparum ,using a nano luciferase reporter read-out” (2022).
Among all 150,000 compounds or so, about 540 (0.36%) showed an effect of 50% or more. For the sample, strong results were picked, then their nearest neighbours and some compounds at random.

Test system: Plasmodium falciparum
Experiment: Primary screen in NF54 nanoGlo assay, in single point, at 2uM, 72h; a lower Z score goes with more inhibition
Assay type: functional, Erythrocyte
Conditions: timepoint 72 hour

SMILES	% Inhibition	Z score
COc1ccccc1OCC(=O)Nc1cc(C)nn1-c1nc2c(c(=O)[nH]1)CCC2	1%	-0.14
O=C(NCCCOCC(F)(F)F)NC1CCCC2OCCC12 (configuration not stated)	-14%	1.44
NC(=O)c1ncc(Br)cc1N1CCC[C@H](F)C1	-6%	0.95
CCCN(CCC)C(=O)CN1CCN(Cc2ccc3c(c2)CCO3)CC1	-11%	1.43
CN1CCC[C@@H]1CCNC1CCN(c2ccc3c(c2)CCC3)CC1	21%	-2.96
Cc1cc(NC(=O)C2CCC(C3CC3)CC2)n2ncnc2n1 (configuration not stated)	-7%	0.83
Cc1cccc(OCC(=O)Nc2cc(-c3noc(C)n3)sc2C)c1	-14%	2.32
Cc1cc(C(=O)NCCOc2ccccc2)c(C)s1	-17%	2.3
Cc1cc2nc[nH]c2c(NC(=O)CCc2cc3n(n2)CCNC3)c1C	-7%	1.44
Cc1cc(C)c2c(c1)N(C(=O)Cc1cnccc1C)CCO2	-7%	0.88
CCCC(C)NC(=O)C(C)NC1CCN(C(C)=O)CC1CC (configuration not stated)	-2%	0.22
CC(CNC(=O)N(C)CCc1cccs1)N1CCOCC1C (configuration not stated)	5%	-0.94
O=c1nc2n(nc1-c1ccc(F)cc1)C1(CCCC1)Nc1ccccc1-2	-9%	0.98
CC(=O)Nc1ccc(-c2cc(-c3ccccc3)nc(-c3ccccc3)n2)cc1	-14%	2.76
OC(CNC1CCCNc2ccccc21)c1ccc(Cl)s1 (configuration not stated)	57%	-4.74
CCOCCCNC(=O)C1CCN(C(=O)c2cc3oc(C)cc3n2Cc2c(F)cccc2Cl)CC1	-1%	0.06
Cn1cccc1CNc1nnc([C@@H]2CCCO2)o1	-5%	0.81
CC(NCC(O)COc1ccc2c(c1)OCO2)c1ccccc1 (configuration not stated)	-9%	1.69
COCC(=O)N[C@H]1CO[C@H]2[C@@H]1OC[C@@H]2Nc1nccc(-c2cccc(C#N)c2)n1	50%	-0.95
COc1cccc(C(=O)N2CCC([C@]3(CCC(C)C)NC(=O)N(CCN(C)C)C3=O)CC2)c1OC	-8%	1.37
O=C(CC(c1ccccc1)c1ccccc1)N1CC(=O)N2CCc3ccccc3[C@@H]2C1	39%	-5.29
COCCN(Cc1cc2ccc(Cl)cc2nc1N1CCC[C@H](CO)C1)C(=O)c1sccc1C	2%	-0.41

SMILES	% Inhibition	Z score
Cc1cccc(N2C(=O)C3C4C=CC(C4=C4CCCCC4)C3C2=O)c1 (configuration not stated)	0%	0.03
Cc1ccc(S(=O)(=O)c2c(NC(=O)c3ccco3)n(C3CCCCC3)c3nc4ccccc4nc23)cc1	-11%	1.85
Fc1ccccc1N1CCN(C2CCN(Cc3c[nH]c4ccccc34)CC2)CC1	67%	-0.71
COc1ccc(C(=O)NCCCc2nnc3ccccn23)o1	-9%	1.7
Cc1ccc(C(=O)Nc2c(C)nc(N3CCOCC3)nc2C)cc1C	13%	-2.05
CCC(=O)Nc1cc(NC(=O)N(CC)CC2CCOCC2)ccc1OC	-8%	1.44
CCC(C)NCC(O)Cn1c(-c2ccccc2)c(-c2ccccc2)c2cc(C)ccc21 (configuration not stated)	93%	-10.06
OC[C@H]1CCN(c2ccnc3cc(Cl)ccc23)C[C@@H]1O	-1%	0.17
CN(Cc1cccnc1)C(=O)c1csc(NC(=O)c2ccc(Cl)cc2Cl)n1	-12%	1.69
COc1ccc(C2=C[C@@H](c3cccc(OC)c3)n3ncc(C(=O)Nc4ccccc4)c3N2)cc1	6%	-0.59
CC(C)c1nccn1CCC(=O)Nc1ncn(C2CCCCC2)n1	50%	1.4
Cn1ccnc1[C@@H]1CCCN1Cc1nccn1Cc1ccccc1	50%	-4.75
O=C(NCC1(c2ccccc2)CCCCCC1)N1CCO[C@@H](CO)C1	-5%	0.59
c1ccc2c(N3CCCC3)nc(N3CCN(C4CCCCC4)CC3)nc2c1	-5%	0.7
Cc1ccccc1NC(=O)CN1CCN(Cc2ccccc2)S1(=O)=O	-18%	1.6
CCC(=O)N(Cc1ccc(-c2ccc(Cl)cc2)o1)[C@H]1CCS(=O)(=O)C1	63%	-8.22
CC[C@@H](c1ccccn1)n1cc(-c2cc(CN(C)C)cs2)nn1	-6%	0.72
O=C(NCCc1nc2ccccc2[nH]1)C(F)(F)c1ccc(F)cc1	4%	-0.36
CCn1nc(-n2cnnc2)c(NS(=O)(=O)c2ccc(C)cc2)c1C	-9%	1.53
Cc1cccc2ncnc(N(C)[C@@H](C)Cc3ccc(O)cc3)c12	77%	-16.2
COc1ccc(-c2cc3n(n2)C[C@@](C)(C(=O)NCc2ccccc2OC)N(c2cccc(OC)c2)C3=O)cc1	51%	-8.04
CC[C@H]1CN(Cc2cccn2-c2nccs2)CCN1C	-2%	0.41

SMILES	% Inhibition	Z score
CC1CC(C(=O)N[C@@H](C)c2cnccn2)CC(C)(C)C1 (some centres not stated)	8%	-0.99
Cc1nn(C)c(C)c1CC(=O)N1CCC2(CCC2)S(=O)(=O)CC1	-5%	0.46
Clc1cccc(-c2ccc(CN3CCN([C@H]4CCNC4)CC3)o2)c1	-17%	1.55
CC1CCCN(C(C)CNC(=O)CCNC(=O)C2CC2C)C1 (configuration not stated)	-5%	0.79
Cc1ccc(Oc2nc(N3CCOCC3)nc3c2CN(S(=O)(=O)c2cccc(Cl)c2)CC3)cc1	8%	-1.2
c1ccc(-c2cn3c(n2)c(-c2ccc4ccccc4n2)cc2ccccc23)cc1	76%	-4.16
Cc1noc(CNC(=O)c2ccc3[nH]c(=O)[nH]c3c2)n1	-7%	1.3
OCc1ccnc(-c2cc(O)cc(CC[C@H]3CCCCN3)c2)c1	-3%	0.48
O=c1c2ccccc2nc(Cc2ccccc2)n1Nc1ccccc1	-13%	1.76
Cn1nc(C2CCCC2)cc1NC(=O)c1ccc(OCC(=O)O)cc1	1%	-0.23
COc1ccc2cc(C(=O)NCc3ccnc(Oc4ccccc4)c3)[nH]c2c1	-7%	1.13
c1ccc2c(-c3cc4c(c(O[C@H]5CCOC5)c3)OCCNC4)csc2c1	-8%	1.61
Cc1cnc(=O)n(CC(=O)N2CCN(c3ccccc3F)CC2)c1	-1%	0.07
Cc1cccc(CN(C(=O)C2CCCC2)c2ccc(CC(=O)NCCN3CCCC3)cc2)c1	20%	-2.23
Cc1ccc(Cc2nnc(NC(=O)Cc3ccccc3Cl)o2)c(C)c1	-13%	1.44
CCc1ccc(-c2cc(C(=O)Nc3ccc4nc(NS(C)(=O)=O)sc4c3)[nH]n2)cc1	-13%	1.27
COC[C@H]1CCCCN1C(=O)c1ccnc(C2CCCC2)n1	7%	-1.03
Cc1c(C(=O)NC[C@H]2CCCOC2)[nH]c2c(Cl)cccc12	-9%	1.62
COc1cccc(S(=O)(=O)N2CCC(c3cc(N)on3)CC2)c1	19%	-2.95
Cc1cc(-c2ccccc2)[n+]2ccccc2n1	-15%	2.36
COc1cccc(NC(=O)Cc2c(C)nn(-c3nc(-c4ccc(C)cc4)cs3)c2C)c1	-13%	1.45
COc1ccc(-c2nn(-c3ccccc3C)cc2CN(C)Cc2nccn2C)cc1F	-8%	1.05

SMILES	% Inhibition	Z score
CN(CC(F)(F)F)C(=O)CN1C(=O)c2ccccc2C(C)(C)C1=O	2%	-0.16
CC(NCCn1cccn1)C(=O)N1c2ccccc2CC1C (configuration not stated)	62%	1.55
Cc1cccc(CN2C[C@@H](O)C[C@H]2c2nnc3n2CCN(C(=O)C(C)C)C3)c1	4%	-0.68
Cc1nc(CC(=O)NC[C@H](O)COc2ccc(F)cc2)cs1	-3%	0.65
Cc1ccc2nc(-c3cc4ccccc4o3)cn2c1	61%	-5.65
O=C(CCN(CCc1ccccc1)c1nc(C2CC2)nc2ccccc12)Nc1ccccc1	0%	-0.06
N#Cc1cccc(CN2Cc3nc[nH]c3C[C@H]2C(=O)NCc2ccco2)c1	-5%	0.75
COc1ccc(F)cc1S(=O)(=O)N1CCn2c(nn(C)c2=O)C1	-13%	2.3
NC1CC(c2cc(NCc3cccnc3)nc(C3CC3)n2)C1 (configuration not stated)	15%	-2.04
Cn1ncc(Cl)c1C(=O)NCc1cccnc1Oc1ccc(F)c(F)c1	-3%	0.62
Cn1c(Cc2n[n+]3c(-c4ccccc4)cc(-c4ccccc4)nc3n2C)n[n+]2c(-c3ccccc3)cc(-c3ccccc3)nc12	95%	-10.43
COc1ccc(C(=O)N(C(=O)c2ccc(OC)cc2)c2c3c(nc4ccccc24)CCCC3)cc1	69%	-5.66
N[C@H]1COc2ccc(Br)cc2C1=O	73%	0.56
CC(=O)c1ccc(CNc2ncc(Cl)cn2)nc1C	-16%	1.6
CCOc1cccc(-c2ccc3nc(-c4cccc(OC)c4)c(CCC(=O)NCCc4ccc(OC)c(OC)c4)n3c2)c1	22%	-4.22
CC(=O)N[C@H]1CCN(S(=O)(=O)c2sccc2Cl)C1	0%	-0.08
CC(C1CC1)n1cc(NC(=O)N2CCC(C(F)(F)F)C2(C)C)cn1 (configuration not stated)	-10%	1.23
CCOc1ccc(-c2cn(Cc3ccncc3)nn2)cc1Cl	-10%	2.05
COc1cccc([C@H]2C[C@H](N(C)C(=O)CCCC(F)(F)F)C2)c1	5%	-0.72
O=C(Nc1ccc(Cl)cc1)N1Cc2nc[nH]c2C[C@H]1c1nc(-c2ccc3ccccc3c2)no1	19%	-2.22
